Assay results from paper PMC5700166.
Residue numbers refer to the chain shown, from its start.

Legend:
Experiment in all cases: protein-binding microarray (PBM); PBM: ~300 nM protein, 6 mM HEPES pH 7.8, 80 mM KCl, 0.5 mM EDTA, 0.5 mM EGTA, 6% glycerol, 35 ng/ul poly-dIdC, 1% milk, 1 h, room temperature; Ap Aiptasia and Nv Nematostella (sea anemones) / Co Capsaspora / Aq Amphimedon (sponge) / Dm Drosophila / Hu human; RHD is the Rel homology domain; high values mean tight binding
Conditions in all cases: dsDNA, one strand shown
[1] = biological target: T1, GST-Ap-NF-kB RHD (Exaiptasia pallida (Aiptasia), UniProt A0A913YAJ5 2-422)
T1 sequence: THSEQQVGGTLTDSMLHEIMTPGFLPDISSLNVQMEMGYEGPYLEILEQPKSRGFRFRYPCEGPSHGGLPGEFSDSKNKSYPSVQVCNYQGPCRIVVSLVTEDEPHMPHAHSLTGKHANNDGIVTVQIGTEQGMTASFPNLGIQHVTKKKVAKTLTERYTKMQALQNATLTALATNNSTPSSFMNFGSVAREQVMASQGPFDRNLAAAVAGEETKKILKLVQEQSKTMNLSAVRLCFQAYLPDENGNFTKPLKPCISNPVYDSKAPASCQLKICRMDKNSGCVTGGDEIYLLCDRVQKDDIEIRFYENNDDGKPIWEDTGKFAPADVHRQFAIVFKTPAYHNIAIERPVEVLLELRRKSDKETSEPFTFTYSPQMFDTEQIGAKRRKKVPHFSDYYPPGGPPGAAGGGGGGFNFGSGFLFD

[2] = biological target: T2, GST-Nv-NF-kB (Cys allele) (Nematostella vectensis, UniProt E5G601 2-411)
T2 sequence: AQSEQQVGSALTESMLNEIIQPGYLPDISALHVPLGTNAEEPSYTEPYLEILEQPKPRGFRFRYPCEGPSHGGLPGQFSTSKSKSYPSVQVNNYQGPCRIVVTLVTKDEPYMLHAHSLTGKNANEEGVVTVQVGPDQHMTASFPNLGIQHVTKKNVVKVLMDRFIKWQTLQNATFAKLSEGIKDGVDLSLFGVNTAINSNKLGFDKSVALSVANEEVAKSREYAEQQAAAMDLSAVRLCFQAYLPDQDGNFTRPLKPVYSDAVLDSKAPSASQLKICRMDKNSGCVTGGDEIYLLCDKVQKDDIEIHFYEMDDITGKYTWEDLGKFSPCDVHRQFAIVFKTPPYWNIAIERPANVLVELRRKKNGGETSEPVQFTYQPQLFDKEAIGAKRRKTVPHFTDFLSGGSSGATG

[3] = biological target: T3, GST-Nv-NF-kB (Ser allele) (Nematostella vectensis, UniProt A7UNT2 2-411)
T3 sequence: T2 sequence with Q21R, C66S, S207N, E215Q, V217A, E225K, A268E, D399E

[4] = biological target: T4, GST-Co-NF-kB (Capsaspora owczarzaki, UniProt F1ARL5 200-546)
T4 sequence: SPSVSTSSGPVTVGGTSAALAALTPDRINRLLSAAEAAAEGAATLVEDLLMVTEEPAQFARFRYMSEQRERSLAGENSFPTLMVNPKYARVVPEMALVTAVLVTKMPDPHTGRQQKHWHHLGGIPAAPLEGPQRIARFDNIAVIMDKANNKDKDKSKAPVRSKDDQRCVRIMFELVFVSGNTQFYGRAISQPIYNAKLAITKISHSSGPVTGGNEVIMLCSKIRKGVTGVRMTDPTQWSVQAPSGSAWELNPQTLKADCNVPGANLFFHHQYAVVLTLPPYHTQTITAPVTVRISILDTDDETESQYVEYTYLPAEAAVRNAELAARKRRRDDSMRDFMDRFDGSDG

[5] = biological target: T5, GST-Dm-Relish (Drosophila melanogaster, UniProt Q94527 99-473)
T5 sequence: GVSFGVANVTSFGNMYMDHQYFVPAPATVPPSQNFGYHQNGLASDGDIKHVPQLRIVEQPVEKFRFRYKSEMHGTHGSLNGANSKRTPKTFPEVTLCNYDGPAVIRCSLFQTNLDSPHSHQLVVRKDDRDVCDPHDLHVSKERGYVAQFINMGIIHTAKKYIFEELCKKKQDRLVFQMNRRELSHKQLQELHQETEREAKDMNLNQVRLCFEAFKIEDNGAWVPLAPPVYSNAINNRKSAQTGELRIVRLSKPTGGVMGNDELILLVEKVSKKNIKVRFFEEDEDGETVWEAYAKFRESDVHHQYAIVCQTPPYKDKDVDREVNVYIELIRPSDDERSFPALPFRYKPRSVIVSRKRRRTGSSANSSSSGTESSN

[6] = biological target: T6, GST-Aq-NF-kB (Amphimedon queenslandica, UniProt A9Y5G7 2-389)
T6 sequence: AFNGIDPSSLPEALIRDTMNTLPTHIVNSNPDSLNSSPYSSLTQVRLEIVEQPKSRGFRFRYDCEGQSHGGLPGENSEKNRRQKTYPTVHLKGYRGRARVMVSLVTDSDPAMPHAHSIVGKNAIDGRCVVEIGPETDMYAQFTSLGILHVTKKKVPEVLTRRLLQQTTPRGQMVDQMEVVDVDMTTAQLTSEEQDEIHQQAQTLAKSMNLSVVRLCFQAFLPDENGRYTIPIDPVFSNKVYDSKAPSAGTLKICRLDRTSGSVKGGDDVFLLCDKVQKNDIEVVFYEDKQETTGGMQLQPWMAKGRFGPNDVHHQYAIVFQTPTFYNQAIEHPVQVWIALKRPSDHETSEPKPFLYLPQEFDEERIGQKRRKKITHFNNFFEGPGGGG

[7] = biological target: GST-Hu-p50 (Homo sapiens, UniProt P19838 7-356)
GST-Hu-p50, sequence (P19838 7-356): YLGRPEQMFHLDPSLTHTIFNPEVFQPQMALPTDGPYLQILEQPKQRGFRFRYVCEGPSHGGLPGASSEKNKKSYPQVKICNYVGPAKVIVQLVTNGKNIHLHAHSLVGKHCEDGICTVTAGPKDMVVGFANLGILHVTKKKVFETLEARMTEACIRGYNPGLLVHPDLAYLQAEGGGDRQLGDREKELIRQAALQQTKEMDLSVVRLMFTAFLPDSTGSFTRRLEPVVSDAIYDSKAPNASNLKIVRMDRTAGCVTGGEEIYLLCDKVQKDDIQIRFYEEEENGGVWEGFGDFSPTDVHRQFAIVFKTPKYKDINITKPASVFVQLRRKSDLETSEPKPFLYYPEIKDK

Row | Sequence | binding signal [1] [z-score] | binding signal [2] [z-score] | binding signal [3] [z-score] | binding signal [4] [z-score] | binding signal [5] [z-score] | binding signal [6] [z-score] | binding signal [7] [z-score]
1 | CCGATTAACATCAAGGGGGGAATTGATGTTAATCGGGTCTTGATTCGCTTGACGCTGCTG | 7.34 | 7.02 | 7.25 | 7.24 | 5.11 | 5.89 | 6.3
2 | CCGATTAACATCAAAAAAGCCCCTGATGTTAATCGGGTCTTGATTCGCTTGACGCTGCTG | 7.94 | 11.4 | 9.29 | 1.83 | 9.41 | 8.77 | 7.54
3 | CCGATTAACATCAAGGGGAAAAATGATGTTAATCGGGTCTTGATTCGCTTGACGCTGCTG | 6.62 | 8.51 | 11 | 9.12 | 4.24 | 6.11 | 6.67
4 | CCGATTAACATCAAAAACCCCCTTGATGTTAATCGGGTCTTGATTCGCTTGACGCTGCTG | 10.4 | 10.3 | 10.9 | 2.93 | 10.9 | 9.31 | 8.33
5 | CCGATTAACATCAATCTCCCCCCTGATGTTAATCGGGTCTTGATTCGCTTGACGCTGCTG | 7.54 | 5.24 | 7.29 | 8.72 | 4.23 | 5.63 | 6.63
6 | CCGATTAACATCAGAAATATCCCTGATGTTAATCGGGTCTTGATTCGCTTGACGCTGCTG | 2.4 | 2.67 | 2.09 | 1.62 | 3.52 | 4.26 | 3.17
